# High-throughput results: PubChem BioAssay, National Center for Advancing Translational Sciences (NCATS)
# SW480 rerep = A quantitative high throughput screen for small molecules that induce DNA re-replication in SW480 colon adenocarcinoma cells; SW480 DNA re-replication, Hoechst DNA content imaging, 48 h; Potency, µM (titrated, usually from 46.1 µM), for inactives: top-dose re-replication activation, hits mostly activators; 1.8% of 340,000 active; AID 624297, 2012; note: % of control where 0% means no effect; nearly all actives have a fitted effect of over 55% in size
#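 Hoechst fluorescence of nuclei (405 nm excitation, 500-530 nm emission) measured by plate-scanning imager after 48 hr compound exposure at 37 C; re-replication scored as increased number of nuclei with elevated intensity.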
# KB-3-1 cytotox = qHTS assay for MDR1-selective chemotherapeutics: Primary screen using the parental adenocarcinoma cell KB-3-1; Potency, µM (doses to about 46.1 µM), hits mostly cytotoxic; 1.4% of 400,000 active; KB-3-1 viability, CellTiter-Glo ATP luminescence, 72 h; note: % is set by controls: 0 for no effect and ±100 for the full control effect; nearly all actives have a fitted effect of over 60% in size
#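 Screening of KB-3-1 cells (DMEM, 10% FBS, phenol-red free) ran from lowest to highest compound concentration; after 72 h at 37 °C viability was read luminescently and curves fitted.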
# HT1080-NT tox = qHTS for induction of synthetic lethality in tumor cells producing 2HG: qHTS for the HT-1080-NT fibrosarcoma cell line | HT-1080-NT fibrosarcoma viability, CellTiter-Glo ATP luminescence, 48 h | Potency, µM (doses to about 46.1 µM), for the others: top-dose activity, negative = less viability, most hits filed as cytotoxic | 1.6% of 360,000 active | AID 686970, 2013;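 note: NT is the 2HG producing partner of a matched IDH1 knockdown line; 0% = DMSO-treated cells and -100% = media-only wells without cells; nearly all actives have a fitted effect of over 55% in size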
#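 Luminescent CellTiter-Glo readout after 48 hours of compound exposure at 37 degrees C defined viability of HT-1080-NT cells. Activity was normalized to DMSO wells and cell-free media wells; concentration-response curves were fitted and assigned curve classes.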
# KB-V1 MDR tox = qHTS assay for MDR1-selective chemotherapeutics: Primary screen using the drug-selected MDR subline cells KB-V1; 3.4% of 400,000 active; Potency, µM (highest dose often 46.1 µM), actives largely listed as cytotoxic; KB-V1 MDR cells viability, CellTiter-Glo, 72 h; note: % is set by controls: 0 for no effect and ±100 for the full control effect; nearly all actives have a fitted effect of over 60% in size
#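 qHTS viability screen in drug-selected KB-V1 MDR cells: 72 h compound treatment at 37 degrees C, ATP luminescence end point.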
# MCF10A rerep = A quantitative high throughput screen for small molecules that induce DNA re-replication in MCF 10a normal breast cells; MCF 10A DNA re-replication, Hoechst nuclear intensity, 48 h; Potency, µM (doses to about 46.1 µM), for the others: at the top dose activity, positive = re-replication, hits mostly activators; 2.9% of 350,000 active; AID 624296, 2012; note: % of control where 0% means no effect; nearly all actives have a fitted effect of over 50% in size
# HT1080 IDH1KD tx = qHTS for induction of synthetic lethality in tumor cells producing 2HG: qHTS for the HT-1080-IDH1KD cell line. Potency, µM (titrated, usually from 46.1 µM), for inactives: top-dose activity, negative = toxicity, most hits filed as cytotoxic. HT-1080 IDH1 knockdown viability, ATP luminescence, 48 h. 2% of 360,000 active;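 note: 0% = DMSO wells and -100% = cell-free medium wells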
#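 Using the IDH1-knockdown HT-1080 line run in the same batch and compound series as the NT line, viability after 48 h at 37 °C was determined by CellTiter-Glo luminescence and expressed as % activity.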
# * = called active by the depositor; i = inactive; ? = inconclusive; . = not tested or not shown; ! = not active in a repeat; [ ] = another dose, or the depositor's remark. Shown are actives, neighbours in structure and some others; about 7.9% of the full set was active somewhere. Calls come from the whole dose curve; as a rule, active = well fitted curve in the direction sought with a large enough effect; inconclusive = small, poorly fitted or top-dose-only effect, or another doubt; inactive = no such curve, though single readings can be large; an effect the other way counts as inactive or inconclusive. Potency is the fitted concentration of half-maximal effect.
SMILES,SW480 rerep,KB-3-1 cytotox,HT1080-NT tox,KB-V1 MDR tox,MCF10A rerep,HT1080 IDH1KD tx
CN(C=O)c1cc([N+](=O)[O-])ccc1OCc1ccccc1,-1%,i,20%,18µM*,?,24%
Cc1ccc(S(=O)(=O)NCC(c2ccc(N(C)C)cc2)N2CCCC2)cc1 (stereo not given),.,i,.,i,.,.
CCOC(=O)c1cnc2c(c(C)nn2C)c1Oc1ccc(Cl)cc1,2%,?,-22%,3.3µM*,16%,-27%
CCCCc1ccc(NC(=O)CSc2nc3ccccc3nc2N2CCCCC2)cc1,.,i,.,i,.,.
CNC(=O)COC(=O)/C=C/c1cn(-c2ccccc2)nc1-c1ccc(C)o1,-1%,i,3%,i,11%,0%
C=CCc1c(O)c(CC)cc2c(C)cc(=O)oc12,12µM*,i,1%,i,4%,-8%
Cc1nc2ncnn2c(N2CCN(c3cccc(C(F)(F)F)c3)CC2)c1C,-1%,21µM*,?,2.6µM*,-4%,?
Cc1ccc(SCCSc2nc(N)cc(=O)[nH]2)cc1,-3%,i,-4%,8.2µM*,17%,-3%
O=C(Cc1ccc(F)cc1)c1ccc(O)cc1O,1%,i,0%,i,3%,8%
Cc1ccc(-c2cc(C(F)(F)F)c(C#N)c(SCCC#N)n2)o1,9.2µM*,i,1%,i,?,9%
COc1ccc(OCC(=O)NNc2c3ccccc3nc3ccccc23)cc1,-3%,?,-28%,4.6µM*,?,?
O=C(NCCC1=CCCCC1)C1CCC(CNS(=O)(=O)c2ccccc2)CC1 (stereo not given),-92%,i,1%,8.2µM*,?,4%
CCC(=O)Nc1ccc(/C=C(\C(C)=O)C(=O)c2ccccc2)cc1,5%,?,18µM*,i,?,16µM*
CCn1c(=O)c(C(=O)NCc2ccc(Cl)cc2)c(O)c2ccccc21,-52%,i,2%,i,0.58µM*,8%
C[C@H](CO)N1C[C@H](C)[C@@H](CN(C)C(=O)C2CC2)OCc2cnnn2CCCC1=O,.,i,-2%,i,.,1%
Cc1ccc(C2=NN(C(=O)CCl)C(c3ccco3)C2)o1 (stereo not given),?,?,6.5µM*,?,21µM*,7.3µM*
COc1cccc2c1C(=O)C=C(C)C2=O,?,?,18µM*,?,23µM*,?
CN(C)S(=O)(=O)N1CCN(CC(=O)Nc2cc(Cl)ccc2Cl)CC1,6%,i,11%,18µM*,18%,4%
COc1ccc(OC)c(NC(=O)C2CC(=O)N(Cc3ccco3)C2)c1 (stereo not given),-2%,i,5%,i,-1%,1%
COc1ccc(-c2csc3nc(C)nc(N4CCCCC4)c23)cc1OC,?,?,16µM*,?,?,?
O=C(NC1CCCCC1)c1ccc(CSc2nc3ccncc3n2Cc2ccccc2F)cc1,.,i,.,i,.,.
COC(=O)c1cn(C(=O)c2ccc3c(c2)OCO3)c2ccccc12,.,i,-24%,i,.,-16%
Cc1nc(NC(C)c2ccccc2)c2c3c(sc2n1)CCC3 (stereo not given),?,?,-1%,i,10µM*,-2%
CCOC(=O)c1c(NC(=S)N2CCN(C)CC2)sc2c1CCN(C(=O)OCC)C2,?,i,21µM*,i,?,18µM*
O=C(c1ccc2nc[nH]c2c1)N1CCc2ccccc2C1,-1%,i,5%,i,3%,17%
SMILES,SW480 rerep,KB-3-1 cytotox,HT1080-NT tox,KB-V1 MDR tox,MCF10A rerep,HT1080 IDH1KD tx
CCOC(=O)c1c(NC(=O)c2ccco2)n(C2CCCCC2)c2nc3ccccc3nc12,-3%,i,?,?,6%,16µM*
Cc1ccc(NC(=O)CCS(=O)(=O)c2ccc(Br)s2)c(Br)c1,.,i,.,i,.,.
Cn1c(=O)c2[nH]c(NN=Cc3cccc(Br)c3)nc2n(C)c1=O,?,i,-11%,?,?,-9%
Cc1ccc(Cn2c(C3CCCN3c3nc(-c4ccc(F)cc4)cs3)nc3cc(Cl)c(Cl)cc32)cc1 (stereo not given),-2%,i,-2%,i,-8%,1%
Cc1ccc2nc(-c3cccc(Br)c3)cc(C(=O)NCC3CCCO3)c2c1 (stereo not given),21%,i,3%,i,26µM*,13%
Cc1ccc(-c2c(C)n3c4c(=O)n(C)c(=O)n(C)c4nc3n2-c2cccc(O)c2)cc1,.,?,.,18µM*,.,.
CN1CCCCC1(C)C(=O)NCc1ccc(F)cc1 (stereo not given),.,i,26%,i,.,24%
CCCCCCCCNC(=O)c1cnsn1,0.52µM*,i,22%,i,-1%,24%
CC(C)C1C(=O)N(Cc2cn(CCC3OCCCO3)nn2)CCS(=O)(=O)N1Cc1ccc(-c2ccc(Cl)cc2)cc1 (stereo not given),.,i,6%,i,.,8%
S=C(NCc1ccc(Cl)cc1)NC1CCN(Cc2ccccc2)CC1,16µM*,?,23µM*,16µM*,?,21µM*
CC1(C)CC(C(CCN(Cc2ccccc2)C(=O)c2ccco2)c2ccc(F)cc2)CCO1 (stereo not given),-77%,?,?,9.2µM*,8.2µM*,?
COc1ccc(S(=O)(=O)N(Cc2ccccc2)c2ccccc2C(=O)N2CCOCC2)cc1,?,?,23µM*,13µM*,?,?
COc1ccc(-c2nc(N)nc(C(F)(F)F)c2-c2cscn2)c(O)c1,-13%,i,12%,i,9%,3%
Cc1cccc(-c2noc(-c3ccc(N4CCN(C)CC4)c([N+](=O)[O-])c3)n2)c1,.,18µM*,.,i,.,.
Cc1cccc(Cn2c(SCc3ccc(C(=O)NCc4ccccc4)cc3)nc3cccnc32)c1,.,?,.,i,.,.
FC(F)(F)c1cc(Cl)c2nc(-c3ccccc3)cn2c1,1%,i,-15%,i,15µM*,-14%
